In PubChem BioAssay AID1159580 (chemical genetic matrix, 2015):
Hit rate of the full screen: of about 5,500 compounds, about 2,000 (36%) were called active. Not shown: some 18% with an inconclusive outcome. Cut-off read from the data, not from the text of the source: active = normalized growth mostly below about 0.91 (no sharp cut-off); inconclusive = no clear call, values can overlap the other calls; inactive = mostly above about 0.92. Some of the results follow.

Assay: chemical genetic growth profiling, strain panel (AID 1159580);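 note: tested at 20 µM; growth read once vehicle control cultures reached saturation at 30 °C; 1 = growth at the plate median or of vehicle wells; lower values mean less growth of the strain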
Settings: growth OD

Measured: normalized growth

COc1ccc2c(c1OC)C(=O)O[C@@H]2[C@H]1c2cc3c(cc2CCN1C)OCO3
inactive: S. cerevisiae deletion strains, locus YJR075W, strain HOC1, hits give low values 1.02 | S. cerevisiae deletion strains, locus YKL009W, strain mrt4, hits give low values 1.03 | S. cerevisiae deletion strains, locus YKL068W, hits give low values 1.02 | S. cerevisiae deletion strains, locus YKL085W, strain MDH1 (second series), hits give low values 1.04 | S. cerevisiae deletion strains, locus YKL085W, strain MDH1, hits give low values 1.04 | S. cerevisiae deletion strains, locus YKL160W, strain elf1, hits give low values 0.974 | S. cerevisiae deletion strains, locus YKL190W, strain CNB1, hits give low values 1.02 | S. cerevisiae deletion strains, locus YKR001C, strain vps1, hits give low values 1.03 | S. cerevisiae deletion strains, locus YKR026C, strain gcn3, hits give low values 0.998 | S. cerevisiae deletion strains, locus YKR091W, strain srl3, hits give low values 0.997 | S. cerevisiae deletion strains, locus YLL001W, strain dnm1, hits give low values 0.994 | S. cerevisiae deletion strains, locus YLL026W, hits give low values 0.992 | S. cerevisiae deletion strains, locus YLL041C, strain sdh2, hits give low values 1 | S. cerevisiae deletion strains, locus YLR027C, strain aat2, hits give low values 0.996 | S. cerevisiae deletion strains, locus YLR039C, strain RIC1, hits give low values 1.07 | S. cerevisiae deletion strains, locus YLR058C, strain SHM2, hits give low values 1.02 | S. cerevisiae deletion strains, locus YLR102C, strain apc9, hits give low values 1.01 | S. cerevisiae deletion strains, locus YLR113W, strain HOG1, hits give low values 0.991 | S. cerevisiae deletion strains, locus YLR221C, strain rsa3, hits give low values 0.983 | S. cerevisiae deletion strains, locus YLR258W, strain gsy2, hits give low values 0.988 | S. cerevisiae deletion strains, locus YLR262C, strain YPT6 (second series), hits give low values 0.98 | S. cerevisiae deletion strains, locus YLR262C, strain YPT6, hits give low values 1.04 | S. cerevisiae deletion strains, locus YLR268W, strain sec22, hits give low values 1.01 | S. cerevisiae deletion strains, locus YLR320W, strain mms22, hits give low values 0.967 | S. cerevisiae deletion strains, locus YLR330W, strain CHS5, hits give low values 1.02 | S. cerevisiae deletion strains, locus YLR342W, strain FKS1 (second series), hits give low values 1.06 | S. cerevisiae deletion strains, locus YLR342W, strain FKS1, hits give low values 0.984 | S. cerevisiae deletion strains, locus YLR357W, strain rsc2, hits give low values 0.998 | S. cerevisiae deletion strains, locus YLR370C, strain arc18, hits give low values 1 | S. cerevisiae deletion strains, locus YLR371W, strain rom2, hits give low values 1.02 | S. cerevisiae deletion strains, locus YLR384C, strain iki3, hits give low values 0.983 | S. cerevisiae deletion strains, locus YLR418C, strain cdc73, hits give low values 1.02 | S. cerevisiae deletion strains, locus YML016C, strain PPZ1, hits give low values 1.01 | S. cerevisiae deletion strains, locus YML032C, strain rad52, hits give low values 1.03 | S. cerevisiae deletion strains, locus YML120C, strain ndi1, hits give low values 0.985 | S. cerevisiae deletion strains, locus YML124C, strain tub3, hits give low values 1.02 | S. cerevisiae deletion strains, locus YMR058W, strain fet3, hits give low values 0.998 | S. cerevisiae deletion strains, locus YMR078C, strain ctf18, hits give low values 1.03 | S. cerevisiae deletion strains, locus YMR125W, strain sto1, hits give low values 0.988 | S. cerevisiae deletion strains, locus YMR129W, hits give low values 1 | S. cerevisiae deletion strains, locus YMR205C, strain PFK2, hits give low values 0.971 | S. cerevisiae deletion strains, locus YMR223W, strain ubp8, hits give low values 1.03 | S. cerevisiae deletion strains, locus YMR231W, strain pep5, hits give low values 0.993 | S. cerevisiae deletion strains, locus YMR263W, strain SAP30, hits give low values 1.01 | S. cerevisiae deletion strains, locus YMR307W, strain GAS1, hits give low values 1.09 | S. cerevisiae deletion strains, locus YNL067W, strain RPL9B, hits give low values 1.01 | S. cerevisiae deletion strains, locus YNL071W, strain lat1, hits give low values 0.997 | S. cerevisiae deletion strains, locus YNL128W, strain TEP1, hits give low values 1.02 | S. cerevisiae deletion strains, locus YNL153C, strain GIM3, hits give low values 1.01 | S. cerevisiae deletion strains, locus YNL183C, strain NPR1, hits give low values 0.953 | S. cerevisiae deletion strains, locus YNL209W, strain ssb2, hits give low values 0.993 | S. cerevisiae deletion strains, locus YNL233W, strain BNI4, hits give low values 1.02 | S. cerevisiae deletion strains, locus YNL248C, strain rpa49, hits give low values 0.999 | S. cerevisiae deletion strains, locus YNL250W, strain rad50, hits give low values 1.02 | S. cerevisiae deletion strains, locus YNL271C, strain bni1, hits give low values 1.01 | S. cerevisiae deletion strains, locus YNL298W, strain CLA4, hits give low values 1.03 | S. cerevisiae deletion strains, locus YNL307C, strain MCK1, hits give low values 1.02 | S. cerevisiae deletion strains, locus YNL322C, strain KRE1 (second series), hits give low values 0.99 | S. cerevisiae deletion strains, locus YNL322C, strain KRE1, hits give low values 1.01 | S. cerevisiae deletion strains, locus YNR049C, strain mso1, hits give low values 0.996 | S. cerevisiae deletion strains, locus YNR052C, strain pop2, hits give low values 1.02 | S. cerevisiae deletion strains, locus YOL006C, strain TOP1, hits give low values 1.04 | S. cerevisiae deletion strains, locus YOL012C, strain htz1 1.03 | S. cerevisiae deletion strains, locus YOL147C, strain pex11, hits give low values 1.02 | S. cerevisiae deletion strains, locus YOR001W, strain rrp6, hits give low values 0.998 | S. cerevisiae deletion strains, locus YOR061W, strain CKA2, hits give low values 1.02 | S. cerevisiae deletion strains, locus YOR069W, strain VPS5, hits give low values 1.02 | S. cerevisiae deletion strains, locus YOR070C, strain gyp1, hits give low values 0.984 | S. cerevisiae deletion strains, locus YOR080W, strain dia2, hits give low values 0.987 | S. cerevisiae deletion strains, locus YOR083W, strain WHI5, hits give low values 0.985 | S. cerevisiae deletion strains, locus YOR106W, strain vam3, hits give low values 0.972 | S. cerevisiae deletion strains, locus YOR136W, strain idh2, hits give low values 1.02 | S. cerevisiae deletion strains, locus YOR144C, strain elg1, hits give low values 1.02 | S. cerevisiae deletion strains, locus YOR184W, strain ser1, hits give low values 1.04 | S. cerevisiae deletion strains, locus YOR231W, strain MKK1, hits give low values 0.994 | S. cerevisiae deletion strains, locus YOR265W, strain rbl2, hits give low values 0.996 | S. cerevisiae deletion strains, locus YOR270C, strain vph1, hits give low values 1.01 | S. cerevisiae deletion strains, locus YOR290C, strain snf2, hits give low values 0.989 | S. cerevisiae deletion strains, locus YOR316C, strain cot1, hits give low values 1.02 | S. cerevisiae deletion strains, locus YPL051W, strain arl3, hits give low values 0.976 | S. cerevisiae deletion strains, locus YPL055C, strain LGE1, hits give low values 1.03 | S. cerevisiae deletion strains, locus YPL078C, strain atp4, hits give low values 1 | S. cerevisiae deletion strains, locus YPL106C, strain sse1, hits give low values 0.976 | S. cerevisiae deletion strains, locus YPL240C, strain hsp82, hits give low values 0.995 | S. cerevisiae deletion strains, locus YPL241C, strain CIN2, hits give low values 1.01 | S. cerevisiae deletion strains, locus YPL256C, strain CLN2, hits give low values 0.971 | S. cerevisiae deletion strains, locus YPR119W, strain clb2, hits give low values 1.02 | S. cerevisiae deletion strains, locus YPR141C, strain kar3, hits give low values 1.03 | S. cerevisiae deletion strains, locus YPR163C, strain tif3, hits give low values 1.03 | S. cerevisiae deletion strains, locus YPR167C, strain met16, hits give low values 1.02 | S. cerevisiae deletion strains, strain wtn01, hits give low values 1.02 | S. cerevisiae strains, strain wild type, hits give low values 1.01
